# Measured values as given in PubChem BioAssay (NCI).
# The panel holds about 79,000 compounds, 15% with a hit somewhere; the sample as a whole holds those more often. Unmarked numbers belong to inactive results. Calls of active or inactive are those of the source. No stated cut-off is given here; in the data, active means growth inhibition above about 70%; inactive means the rest.
# Test: NCI Yeast Anticancer Drug Screen. Data for the mec2-1 strain (AID 157)
# Conditions: S. cerevisiae mec2-1 strain, at 50.0 µM (retest, dose inferred, filed as 5.0), stronger effect = higher value
# Summary of the method: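 Yeast mec2-1 mutant treated with compound. Readout: growth inhibition vs vehicle controls.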
row,Compound,growth inhibition
1,c1ccc(C(c2ccccc2)c2cccnc2)cc1,98% (active)
2,C#CC[As+](c1ccccc1)(c1ccccc1)c1ccccc1,99% (active)
3,CC[CH2][Pb]([CH2]CC)([CH2]CC)[O]C(C)=O,75% (active)
4,CC[PH+](CC)CC.[Cl][Au],99% (active)
5,CN(C)[PH+](N(C)C)N(C)C.CN(C)[PH+](N(C)C)N(C)C.[C-]#[O+].[C-]#[O+].[C-]#[O+].[C-]#[O+].[C-]#[O+].[C-]#[O+].[Co].[Co].[Hg],16%
6,CC1=C(N2CC2)C(=O)c2nc3n(c2C1=O)CCC3OC(=O)CCl (stereo not drawn),47%
7,[N-]=[N+]=Nc1c([N+](=O)[O-])c(=O)n2c3c(cccc13)CCC2,99% (active)
8,CCC[CH2][Sn]1([CH2]CCC)[O]CC(CN2CCCCC2)[O]1 (stereo not drawn),95% (active)

# Same assay, conditions: S. cerevisiae mec2-1 strain, at 50.0 µM, stronger effect = higher value
row,Compound,growth inhibition
1,CC12CCC(=O)C=C1CCC1C2CCC2(C)C(O[Si](C)(C)OC3CCC4C5CCC6=CC(=O)CCC6(C)C5CCC34C)CCC12 (stereo not drawn),98.7% (active)
2,CC1=C[C@H]2O[C@H]3C[C@H]4OC(=O)/C=C\C=C\C(=O)OCC[C@@H](C)[C@H](O)C(=O)OC[C@@]2(CC1)[C@@]4(C)[C@]31CO1,92.9% (active)
3,CCCCCCCC[As](C)(=O)O,2.85%
4,OC1C2[C@@H](O)CCCN2C[C@@H](O)[C@H]1O (stereo partly drawn),-59%
5,COC1(O[C@H]2CC[C@H]3[C@@H]4CCC5=CC(=O)CC[C@]5(C)[C@H]4CC[C@]23C)CCCCC1,99.5% (active)
6,O=[N+]([O-])c1ccc(CS(=O)(=O)C(Cl)(Cl)Cl)o1,98.5% (active)
7,CC([CH2][Hg][Cl])c1ccccc1 (stereo not drawn),99.5% (active)
8,CC(C)CC[CH2][Pb]([CH2]CCC(C)C)([CH2]CCC(C)C)[O]C(=O)C(Cl)(Cl)Cl,98.9% (active)
9,COC1OC(OC)[CH]([Hg][Cl])C1OC (stereo not drawn),99.7% (active)
10,S=C=[N][Sn]([N]=C=S)([c]1ccccc1)[c]1ccccc1.c1ccc2nc(-c3ccc4ccccc4n3)ccc2c1,91.2% (active)
11,CSCCC([NH-])C(=O)O.CSCCC([NH-])C(=O)O.[Zn+2] (stereo not drawn),99.2% (active)
12,C[PH+](C)C.C[PH+](C)C.[Au],91.8% (active)
13,O=C(O)C(Br)C(Br)C(=O)O.[Ag] (stereo not drawn),99.3% (active)
14,CCC1CN1P(=O)(Oc1ccccc1)N1CC1CC (stereo not drawn),-17.2%
15,CCCCCc1cc(O)c(CCCC)c(O)c1,99% (active)
16,N#CC(Cl)(Cl)CCl,13.2%
17,O=C(Cc1c2ccccc2cc2c1ccc1ccccc12)N(CCCl)CCCl,99.3% (active)
18,CC[C@@]1(O)C(=O)OCc2c1cc1n(c2=O)Cc2cc3c(OC)cccc3nc2-1,89.4% (active)
19,CCOC(=O)NP(=O)(NNc1ccccc1)NNc1ccccc1,98.8% (active)
20,C=C1C(=O)O[C@@H]2C[C@@H](C)[C@@H]3C=CC(=O)[C@@]3(C)[C@@H](O)[C@H]12,17.4%

row,Compound,growth inhibition
1,O=C(O)C(F)(F)F.[Ag],99.2% (active)
2,O=C(CBr)Nc1ccccc1,98.9% (active)
3,C1=C[N-]c2c3c(ccc2=C1)=CC=C[N-]3.C1=C[N-]c2c3c(ccc2=C1)=CC=C[N-]3.F[P-](F)(F)(F)(F)F.[Cu+2],99.5% (active)
4,O=[N+]([O-])/C=C/c1ccccc1Cl,92.8% (active)
5,CCOP(=S)(OCC)SSSP(=S)(OCC)OCC,57.8%
6,CCOC(=O)c1ccc(N=Cc2ccc(N(CCCl)CCCl)cc2C)cc1,16.4%
7,COc1ccc2c(c1)CCC(N1CCCC(=O)C1)C2 (stereo not drawn),24.4%
8,CCCCCCC(=O)[O][Hg][c]1ccccc1,99.7% (active)
9,CCC[CH2][Sn]1([CH2]CCC)[O]C(=O)c2cccnc2[S]1,78.3% (active)
10,C[AsH](C)CC[AsH](C)C.C[AsH](C)CC[AsH](C)C.C[AsH](C)CC[AsH](C)C.[Ni],95% (active)
11,O=c1[nH]c2ccccc2n1C1CCN(CCCC(c2ccc(F)cc2)c2ccc(F)cc2)CC1,-11.4%
12,O=[C-]c1ccccc1[C-]=O.[Pd+2].c1ccc([PH+](c2ccccc2)c2ccccc2)cc1.c1ccc([PH+](c2ccccc2)c2ccccc2)cc1,35%
13,c1ccc(C(c2ccccc2)c2cccnc2)cc1,91.2% (active)
14,C#CC[As+](c1ccccc1)(c1ccccc1)c1ccccc1,91.8% (active)
15,CC[CH2][Pb]([CH2]CC)([CH2]CC)[O]C(C)=O,92.7% (active)
16,CC[PH+](CC)CC.[Cl][Au],91.4% (active)
17,CN(C)[PH+](N(C)C)N(C)C.CN(C)[PH+](N(C)C)N(C)C.[C-]#[O+].[C-]#[O+].[C-]#[O+].[C-]#[O+].[C-]#[O+].[C-]#[O+].[Co].[Co].[Hg],99.7% (active)
18,CC1=C(N2CC2)C(=O)c2nc3n(c2C1=O)CCC3OC(=O)CCl (stereo not drawn),57%
19,[N-]=[N+]=Nc1c([N+](=O)[O-])c(=O)n2c3c(cccc13)CCC2,88.8% (active)
20,CCC[CH2][Sn]1([CH2]CCC)[O]CC(CN2CCCCC2)[O]1 (stereo not drawn),85.4% (active)
